Assay results reported in PubChem BioAssay AID2289 (National Center for Advancing Translational Sciences (NCATS), 2010).
“And” between values parts separate entries of the source, which are not always exact repeats. Identical values can stand only once. Out of some 340,000 compounds screened, about 3,300 (0.97%) were called active. Not shown: some 9% with an inconclusive outcome. Calls come from the whole dose curve; as a rule, active = well fitted inhibition curve with a large enough effect; inconclusive = small, poorly fitted or top-dose-only effect, or effect the other way; inactive = flat fitted curve, though single readings scatter. Some of the results follow.

Assay: qHTS Assay for Modulators of miRNAs and/or Inhibitors of miR-21; note: nearly all actives have a fitted effect of over 55% in size
Conditions: HeLa miR-21-FLuc reporter, luciferase luminescence, 48 h; actives lower the signal
How it was run: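 Luminescence from a firefly luciferase reporter carrying a miR-21 binding site downstream, stably expressed under a CMV promoter in HeLa cells that make miR-21 endogenously, reports miRNA modulation after 48 h compound exposure up to approximately 40uM final.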
Potency is the fitted concentration of half-maximal effect.

Potency, active:
COc1ccc(/C=C/C(=O)N(C)C2CCCCC2)cc1Br 9.27 µM, COc1cc(NC(=O)c2ccccc2Cl)ccc1NC(=O)c1cccs1 2.07 µM, COc1ccc(N=Nc2ccc(N)nc2N)cc1 2.61 µM, COc1cc(NC(=O)c2ccccc2Cl)ccc1NC(=O)c1ccco1 2.93 µM, O=S(=O)(Nc1ccc2oc(-c3ccccc3)nc2c1)c1ccccc1 18.5 µM, CC1=NN(C(N)=S)C(=O)C1N=Nc1ccc(Br)cc1 (centres undefined) 1.31 µM, O=C(C[n+]1cn(C(F)F)c2ccccc21)c1ccc(OC(F)F)cc1 5.85 µM, CCNc1nc(N)nc(Oc2ccc(C(=O)OC)cc2)n1 8.26 µM, CC(C)(C)c1ccc(SCCc2ccccn2)cc1 6.56 µM, CCCCCC(=O)Nc1ccc2ccccc2c1 4.65 µM, Cc1ccc(NC(=O)c2cc3ccccc3oc2=N)cc1 0.0736 µM, CCCc1cc(C(=O)NNC(=S)Nc2cccc(C)c2)cs1 3.69 µM, CN(CC(=O)NCCc1ccccc1)Cc1ccco1 14.7 µM, COc1ccc(Cl)cc1-c1nc(-c2ccc(NC(=O)c3cccs3)cc2)no1 7.36 µM, CC(=O)NCCC(=O)Nc1nc2ccc(Oc3ccccc3)cc2s1 1.65 µM, O=C(CSc1ccc(-c2ccccc2)nn1)c1ccccc1 16.5 µM, COc1ccc(-c2noc(CSc3ccccc3)n2)cc1OC 11.7 µM, CN1CCC(Oc2ccc(Sc3ccccc3)cc2)CC1 5.21 µM, COc1ccc(CN(C(=O)c2cc3ccccc3oc2=O)C2CCS(=O)(=O)C2)cc1OC (centres undefined) 5.85 µM and 13.1 µM, O=C(Nc1ccccc1F)c1cc2nc(C(F)F)cc(C(F)F)n2n1 18.5 µM, Cc1ccc(SCc2cc(=O)n3ccsc3n2)c(C)c1 9.27 µM, CCC(C)c1ccc(OCc2ccc(C(=O)OC)o2)cc1 (centres undefined) 4.65 µM, N=c1oc2cc(O)ccc2cc1C(=O)Nc1nc2ccccc2s1 1.04 µM, COc1ccc(OCc2cc(C(=O)N3CCSCC3)no2)c(Cl)c1 4.65 µM, O=C(Nc1ccccc1C(F)(F)F)c1cc2ccccc2o1 1.17 µM, Cc1ccc(-c2nn(-c3ccccc3)cc2CO)cc1 14.7 µM, CC1=C(c2ccc(C)cc2)[N+](=O)C(C)(C)N1[O-] 3.69 µM, N/C(=N\C(=S)Nc1ccccc1)c1ccccc1 0.927 µM, O=C(Nc1nc(-c2cccs2)cs1)C1=COCCO1 2.33 µM, Oc1ccc(-c2csc(Nc3ccccn3)n2)cc1O 2.61 µM, C=C(C)C1Cc2cc3ccc(=O)oc3cc2O1 (centres undefined) 16.5 µM, CCc1ccc2nc(N3C(=O)C(O)=C(C(=O)c4ccco4)C3c3cccs3)sc2c1 (centres undefined) 6.56 µM, N#Cc1ccc(-c2cccnc2)nc1SCC(=O)c1ccccc1 5.85 µM, CNC(C)C#Cc1ccc2c(=O)c3c(OC)cccc3oc2c1 (centres undefined) 3.69 µM, CCCn1nnc(NC(=O)c2ccc3ccccc3c2)n1 4.14 µM, Cc1ccc(OCC(=O)Nc2ccc(F)cc2)c([N+](=O)[O-])n1 7.36 µM, Clc1ccc(CSc2nnc3ccccn23)c(Cl)c1 16.5 µM, Cc1ccc2c(CSc3nnc4ccccn34)cc(=O)oc2c1C 13.1 µM, C/C(=N\N=C(/N)c1nonc1N)c1ccc2c(c1)OCO2 0.521 µM, Cn1nnc2cc(C(=O)Nc3ccc4ccccc4c3)ccc21 0.585 µM, CCC(=O)Nc1cccc(NC(=S)NC(=O)c2cc3ccccc3o2)c1 0.585 µM, Cc1cc(N)n2ncc(-c3cccc(Br)c3)c2n1 3.29 µM, O=C(O)c1ccc(N/N=C/c2ccc(-c3cc(Cl)ccc3Cl)o2)cc1 6.56 µM, COc1ccc2oc(=O)c(C(=O)N3CCN(c4ccccc4C)CC3)cc2c1 2.07 µM, C/C(=N/NC(=O)c1cccs1)c1cccs1 2.93 µM, CCOC(=O)c1cn2nc(Oc3ccccc3)ccc2n1 5.85 µM, O=C(CSc1ccc(-c2ccccc2)nn1)c1cccs1 7.36 µM, Cc1c(C(=O)N2C[C@@H](C)O[C@@H](C)C2)oc2c(F)cccc12 13.1 µM, O=C(Nc1nc2ccsc2c(=O)s1)c1ccc(F)cc1 0.414 µM, Cc1ccc(Nc2nc(C)cs2)cc1 6.56 µM, O=C(c1cc2ccccc2oc1=O)N1CCOCC1 16.5 µM, Clc1ccc(Cc2nnc(-c3ccccc3Br)o2)cc1 16.5 µM, CCc1cc(C(=O)Nc2ccc(C)cc2Br)cs1 1.04 µM, Cc1ccnc(Nc2nc(-c3ccc(O)c(O)c3)cs2)c1 4.65 µM, CC(=O)NCCC1CCCCN1C(=O)c1cc(COc2cc(C)ccc2C)on1 (centres undefined) 7.36 µM, CCOC(=O)Cc1c(C)nc2c(-c3ccccc3)cnn2c1C 16.5 µM, CCSc1nnc(NC(=O)COc2ccccc2[N+](=O)[O-])s1 3.69 µM, O=C(O)c1ccc(N/N=C/c2ccc(-c3ccc(Cl)cc3Cl)o2)cc1 18.5 µM, CCc1ccc(C(=O)Nc2cc(C)ccc2F)s1 6.56 µM, CC(=O)c1ccc(NC(=O)c2ncn(-c3ccccc3)n2)cc1 5.85 µM, CC1=C(C)CC(C(=O)NCC(=O)c2ccccc2)C(C(=O)O)C1 (centres undefined) 4.14 µM, COc1cccc(/C(C)=N/Nc2ncc(Cl)cc2Cl)c1 16.5 µM, C(=N\Nc1ccccn1)/c1ccc(N2CCOCC2)cc1 1.85 µM, O=C(Cc1noc2ccccc12)Nc1ccccn1 14.7 µM, Cc1cccc(NC(=O)Cc2noc3ccccc23)c1 5.85 µM, N#C/C(=C\c1c[nH]c2ccccc12)c1nnc2n1CCCCC2 18.5 µM, CCOC(=O)CSc1nc2cc3c(cc2cc1C#N)OCCO3 0.147 µM, Cc1ccc(NC(=O)Cc2noc3ccccc23)cc1 7.36 µM, CCC(=O)c1ccc(OCc2ccc(C(=O)OC)cc2)cc1 0.261 µM
